About 79,000 compounds went through this panel and 15% of them were active in at least one assay; those are over-represented in the sample as a whole. Activity calls are given as the source filed them. No stated cut-off is given here; in the data, active means growth inhibition above about 70%; inactive means the rest.
Experiment: NCI Yeast Anticancer Drug Screen. Data for the sgs1 mgt1 strain (AID 161);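 further: 0% = growth of cultures given vehicle only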
Details: S. cerevisiae sgs1 mgt1 strain, hits give high values; at 50.0 µM unless noted
Summary of the method: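 Genetically altered yeast, compound exposure, growth inhibition relative to vehicle.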

Row | SMILES | growth inhibition
1 | CC1(C)N=C(N)N=C(N)N1c1ccc(N)cc1 | 2.75% (inactive)
2 | O=C(CC(=O)Nc1ccccc1Cl)NNC(c1cc(N=Nc2ccc(Br)cc2)ccc1O)P(O)O (stereo not drawn) | 16.6% (inactive)
3 | COc1cc(C(=O)N2CCOC23CCN(Cc2ccccc2)CC3)cc(OC)c1OC | -7.8% (inactive)
4 | Cc1c(CCCl)c(N=P(c2ccccc2)(c2ccccc2)c2ccccc2)n2c(nc3ccccc32)c1C#N | -7.75% (inactive)
5 | CC(=O)OC1CCC(C(C)(C)C)CC1 (stereo not drawn) | -19.2% (inactive)
6 | O=C1Nc2cc(Br)ccc2C1=O | 2% (inactive)
7 | N#C/C(=C/NC(N)=S)C(N)=O | -16.4% (inactive)
8 | C=Nc1ccc(Nc2ccccc2)cc1 | -2.4% (inactive)
9 | O=C(N/N=C/c1ccc2c(c1)OCO2)c1ccccc1 | 6.25% (inactive)
10 | CCCCCCCCC(=O)NCO | -21.4% (inactive)
11 | Cc1cc(S(=O)(=O)Nc2nc(N)nc(N3N=CCC3C)n2)c(SCC(=O)O)cc1Cl (stereo not drawn) | 4.7% (inactive)
12 | CC1=C(C(=O)Nc2cc(=O)n(C)c(=O)n2C)C(c2ccco2)C(C(=O)Nc2cc(=O)n(C)c(=O)n2C)=C(C)N1 | -10.9% (inactive)
13 | COc1ccc(/C=N/N2CN(C(C)C(=O)O)B(NCCC(C)C)N=C2N)cc1OC (stereo not drawn) | 20.9% (inactive)
14 | CCN(CCO)c1cccc(C)c1 | -12.5% (inactive)
15 | Nc1nc2ncc(COc3ccc(C(=O)O)cc3)nc2c(=O)[nH]1 | 31.6% (inactive)
16 | N#Cc1ccc(CC(=O)c2ccccc2)cc1 | 0.45% (inactive)
17 | O=[N+]([O-])c1cccnc1S(=O)(=O)c1ccccc1 | 12.2% (inactive)
18 | CC(=O)Nc1cc(Cl)ccc1[N+](=O)[O-] | 27.9% (inactive)
19 | Cc1ccc(NC(=O)C2CCCCC2)cc1 | -6.6% (inactive)
20 | CN1C=C(C(N)=O)Cc2ccsc21 | -15.8% (inactive)

Row | SMILES | growth inhibition
21 | C=C1CC2C=CC1C2 (stereo not drawn) | 1.3% (inactive)
22 | CC(=O)OCC1C2C=CC(C2)C1COC(C)=O (stereo not drawn) | -5.1% (inactive)
23 | COCc1ccccc1-n1nccc1S(C)=O (stereo not drawn) | 1.8% (inactive)
24 | COc1cc2c(cc1OC)C(Cl)C(c1ccc(Br)cc1)=C2Cl (stereo not drawn) | 72.5% (active)
25 | C/C(=N/NC(N)=S)c1ccc([N+](=O)[O-])cc1 | -8.6% (inactive)
26 | Cc1ncc(CN=Cc2ccc(Cl)cc2)c(N)n1 | -9.45% (inactive)
27 | CCCc1ccc(C)c(Br)c1 | 0.9% (inactive)
28 | CSc1ccc(NC(=O)Nc2cc(C)ccc2N=Nc2ccc(C)cc2)cc1 | -4.95% (inactive)
29 | CC(=O)Oc1cc(OC(C)=O)c2c(OC(C)=O)c3c(OC(C)=O)cc(C)cc3cc2c1 | 39.5% (inactive)
30 | CCCNC(=O)Cn1c(-c2ccccc2)cc2ccccc21 | 16.7% (inactive)
31 | CCCCCCCCCCCCC(=O)N1CCOCC1 | 99.8% (active)
32 | NCCCCCCCCCCN | -5.9% (inactive)
33 | CCCN(CCC)C(=O)c1ccccc1C | 6.65% (inactive)
34 | O=C(c1ccccc1)C(Oc1ccccc1)c1ccccc1 (stereo not drawn) | 37.8% (inactive)
35 | Cc1nc2cccc3ccc4c5ccccc5cc1c4c32 | -25% (inactive)
36 | Cc1ccccc1NS(=O)(=O)N1CCCCC1 | -4.3% (inactive)
37 | CC(=O)OCCc1cc2ccccc2oc1=O | -16.8% (inactive)
38 | CC(=O)COC(=O)c1ccccc1 | 28.7% (inactive)
39 | O=C(O)c1cc([N+](=O)[O-])c(O)c2ccccc12 | 6.1% (inactive)

Experiment: NCI Yeast Anticancer Drug Screen. Data for the cln2 rad14 strain (AID 165);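 further: 0% = growth equal to vehicle treated cultures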
Details: S. cerevisiae cln2 rad14 strain, hits give high values; at 50.0 µM unless noted
Summary of the method: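 Compounds are applied to the cln2 rad14 yeast strain, and growth is then compared with that of vehicle-treated cultures to give inhibition.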

Row | SMILES | growth inhibition
40 | CC1(C)N=C(N)N=C(N)N1c1ccc(N)cc1 | -36.8% (inactive)
41 | O=C(CC(=O)Nc1ccccc1Cl)NNC(c1cc(N=Nc2ccc(Br)cc2)ccc1O)P(O)O (stereo not drawn) | 13.4% (inactive)
42 | COc1cc(C(=O)N2CCOC23CCN(Cc2ccccc2)CC3)cc(OC)c1OC | 13.2% (inactive)
43 | Cc1c(CCCl)c(N=P(c2ccccc2)(c2ccccc2)c2ccccc2)n2c(nc3ccccc32)c1C#N | 12.5% (inactive)
44 | CC(=O)OC1CCC(C(C)(C)C)CC1 (stereo not drawn) | 2.5% (inactive)
45 | O=C1Nc2cc(Br)ccc2C1=O | 11.8% (inactive)
46 | N#C/C(=C/NC(N)=S)C(N)=O | 14.6% (inactive)
47 | C=Nc1ccc(Nc2ccccc2)cc1 | -3.25% (inactive)
48 | O=C(N/N=C/c1ccc2c(c1)OCO2)c1ccccc1 | -35.5% (inactive)
49 | CCCCCCCCC(=O)NCO | -3.4% (inactive)
50 | Cc1cc(S(=O)(=O)Nc2nc(N)nc(N3N=CCC3C)n2)c(SCC(=O)O)cc1Cl (stereo not drawn) | -7% (inactive)
51 | CC1=C(C(=O)Nc2cc(=O)n(C)c(=O)n2C)C(c2ccco2)C(C(=O)Nc2cc(=O)n(C)c(=O)n2C)=C(C)N1 | 13.3% (inactive)
52 | COc1ccc(/C=N/N2CN(C(C)C(=O)O)B(NCCC(C)C)N=C2N)cc1OC (stereo not drawn) | 6.3% (inactive)
53 | CCN(CCO)c1cccc(C)c1 | 1.6% (inactive)
54 | Nc1nc2ncc(COc3ccc(C(=O)O)cc3)nc2c(=O)[nH]1 | -16.1% (inactive)
55 | N#Cc1ccc(CC(=O)c2ccccc2)cc1 | -27.4% (inactive)
56 | O=[N+]([O-])c1cccnc1S(=O)(=O)c1ccccc1 | 4.75% (inactive)
57 | CC(=O)Nc1cc(Cl)ccc1[N+](=O)[O-] | 1.25% (inactive)
58 | Cc1ccc(NC(=O)C2CCCCC2)cc1 | 10.6% (inactive)
59 | CN1C=C(C(N)=O)Cc2ccsc21 | -8.95% (inactive)

Row | SMILES | growth inhibition
60 | C=C1CC2C=CC1C2 (stereo not drawn) | 0.25% (inactive)
61 | CC(=O)OCC1C2C=CC(C2)C1COC(C)=O (stereo not drawn) | -47.1% (inactive)
62 | COCc1ccccc1-n1nccc1S(C)=O (stereo not drawn) | 4.1% (inactive)
63 | COc1cc2c(cc1OC)C(Cl)C(c1ccc(Br)cc1)=C2Cl (stereo not drawn) | 48.3% (inactive)
64 | C/C(=N/NC(N)=S)c1ccc([N+](=O)[O-])cc1 | -64.7% (inactive)
65 | Cc1ncc(CN=Cc2ccc(Cl)cc2)c(N)n1 | -12% (inactive)
66 | CCCc1ccc(C)c(Br)c1 | -9.95% (inactive)
67 | CSc1ccc(NC(=O)Nc2cc(C)ccc2N=Nc2ccc(C)cc2)cc1 | -9.3% (inactive)
68 | CC(=O)Oc1cc(OC(C)=O)c2c(OC(C)=O)c3c(OC(C)=O)cc(C)cc3cc2c1 | 31.6% (inactive)
69 | CCCNC(=O)Cn1c(-c2ccccc2)cc2ccccc21 | 18.4% (inactive)
70 | CCCCCCCCCCCCC(=O)N1CCOCC1 | 99.5% (active)
71 | NCCCCCCCCCCN | -29.4% (inactive)
72 | CCCN(CCC)C(=O)c1ccccc1C | -14.1% (inactive)
73 | O=C(c1ccccc1)C(Oc1ccccc1)c1ccccc1 (stereo not drawn) | 36% (inactive)
74 | Cc1nc2cccc3ccc4c5ccccc5cc1c4c32 | 0.9% (inactive)
75 | Cc1ccccc1NS(=O)(=O)N1CCCCC1 | 18.9% (inactive)
76 | CC(=O)OCCc1cc2ccccc2oc1=O | 8.6% (inactive)
77 | CC(=O)COC(=O)c1ccccc1 | 0% (inactive)
78 | O=C(O)c1cc([N+](=O)[O-])c(O)c2ccccc12 | -22.1% (inactive)
